From PubChem BioAssay AID488975 (Johns Hopkins Ion Channel Center, 2010)
Among all 310,000 compounds or so, about 2,600 (0.84%) were called active.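 How the source made its calls: active means B-score over 3 SD under the library average, and starting fluorescence ratio not unusually high; inactive means the rest.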 The entries come from a sample that favours actives as a whole.

What follows are compounds tested against High affinity choline transporter 1 (Homo sapiens) (UniProt Q9GZV3) (assay: inhibits the human high affinity choline transporter (AID 488975;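 on B-score: choline stimulus applied at its EC90 after an EC20 pre-addition; B-score computed on integrated fluorescence ratio after choline addition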)). Settings: CHT-expressing cells, membrane potential dye, choline response, at 10 µM; stronger effect = lower value.
High affinity choline transporter 1 (Homo sapiens), sequence (Q9GZV3 whole entry, looked up): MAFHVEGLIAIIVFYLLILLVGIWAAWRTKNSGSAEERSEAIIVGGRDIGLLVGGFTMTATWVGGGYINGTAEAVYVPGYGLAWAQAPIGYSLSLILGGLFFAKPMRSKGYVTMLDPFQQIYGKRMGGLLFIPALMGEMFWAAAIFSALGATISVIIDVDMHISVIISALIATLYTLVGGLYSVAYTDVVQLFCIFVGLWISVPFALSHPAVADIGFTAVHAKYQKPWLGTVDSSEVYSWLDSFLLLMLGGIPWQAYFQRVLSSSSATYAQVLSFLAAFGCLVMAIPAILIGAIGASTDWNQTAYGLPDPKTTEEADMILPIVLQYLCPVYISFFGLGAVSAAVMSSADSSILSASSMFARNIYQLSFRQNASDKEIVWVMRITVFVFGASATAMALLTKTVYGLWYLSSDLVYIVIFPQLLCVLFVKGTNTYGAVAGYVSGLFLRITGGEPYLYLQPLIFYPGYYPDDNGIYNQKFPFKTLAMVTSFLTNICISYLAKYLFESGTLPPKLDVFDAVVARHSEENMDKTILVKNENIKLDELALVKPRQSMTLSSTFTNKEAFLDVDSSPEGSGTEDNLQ

Row | SMILES | B-score
1 | COC(=O)C(c1ccccc1)N1CCCCCC1 (stereo not given) | inactive
2 | COc1ccc(CNCCc2c[nH]c3ccccc23)cc1OC | inactive
3 | COc1ccc(N2C(=O)/C(=C/c3ccco3)C(=O)NC2=S)cc1 | inactive
4 | O=C(NCC(c1cccnc1)N1CCN(c2ccccc2)CC1)Oc1ccccc1 (stereo not given) | inactive
5 | COc1ccc2c(c1)[C@]13CCCCC1C(C2)N(C)CC3 (stereo not given in full) | inactive
6 | CC[C@H]1CC2CN3CCc4c([nH]c5ccccc45)C(C(=O)OC)(C2)C13 (stereo not given in full) | inactive
7 | O=C(N/N=C/c1c(O)n(C2CC2)c(=S)[nH]c1=O)c1ccccc1 | inactive
8 | C=CCN1C(=O)NC(=O)/C(=C/c2ccc(OCC(=O)Nc3ccc(C)cc3)cc2)C1=O | inactive
9 | Cc1nc2ccccn2c1P(=S)(N1CCCCC1)N1CCCCC1 | -6.55 (active)
10 | COc1ccccc1N1CCN(C(CNC(=O)Oc2ccccc2)c2cccnc2)CC1 (stereo not given) | -6.58 (active)
11 | C/C(=N/O)c1ccc2ccc3ccccc3c2c1 | inactive
12 | COC(=O)C1=C(c2cc3ccccc3s2)C[C@@H]2CC[C@H]1N2C(=O)NC(C)C | inactive
13 | COC(=O)C1=C(c2cc3ccccc3s2)C[C@@H]2CC[C@H]1N2C(=O)NCc1cccc2ccccc12 | inactive
14 | COC(=O)C1=C(c2ccccc2)C[C@@H]2CC[C@H]1N2C(=O)NCc1ccco1 | inactive
15 | C[N+]1(C)CCOC(O)(c2ccc(-c3ccc(C4(O)C[N+](C)(C)CCO4)cc3)cc2)C1 (stereo not given) | -5.22 (active)
